# Assay outcomes deposited in PubChem by National Center for Advancing Translational Sciences (NCATS).
# WRN helicase inh: qHTS for Inhibitors of WRN Helicase. Bifunctional 3'-5' exonuclease/ATP-dependent helicase WRN (Homo sapiens), Q14191. Potency, µM (titrated, usually from 114 µM), for inactives: at the top dose activity change, negative = inhibition, usual class: inhibitors. actives 0.46% (n = 360,000). WRN helicase unwinding, fluorescent forked duplex, kinetic. AID 651768, 2012; note: nearly all actives have a fitted effect of over 55% in size
#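 Screening of the MLSMR collection measured strand separation of a quenched forked DNA duplex (100 nM) by 20 nM WRN with 2 mM ATP, all final. Compounds were preincubated with enzyme 15 min at room temperature.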
# RECQ1 inh: qHTS Assay for Inhibitors of RecQ-Like Dna Helicase 1 (RECQ1); ATP-dependent DNA helicase Q1 (Homo sapiens), P46063; RECQ1 DNA unwinding, red fluorescence kinetic read; Potency, µM (highest dose often 57.3 µM), for inactives: top-dose activity, negative = inhibition, hits mostly inhibitors; actives 0.54% (n = 240,000); AID 2549, 2010;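 note: plate controls were vehicle for no effect and no enzyme for full effect; nearly all actives have a fitted effect of over 30% in size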
#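 RECQ1T1 50 nM; forked duplex (20 bp + 30-nt ss tails) 200 nM, ATP 2 mM final; pH 8.0, 2 mM MgCl2, 2.5 ug/ml poly(dI-dC); 15 min compound preincubation; discontinuous kinetic read over 2 h at RT.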
# BLM helicase inh: qHTS Assay for Inhibitors of Bloom's syndrome helicase (BLM). actives 0.2% (n = 350,000). RecQ-like DNA helicase BLM (Homo sapiens), P54132. recombinant BLM DNA unwinding, fluorescence dequenching. AID 2528, 2010. Potency, µM (top dose mostly 56.1 µM), for the others: top-dose activity change, negative = inhibition, most hits filed as inhibitors;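 note: plate controls were vehicle for no effect and no enzyme for full effect; nearly all actives have a fitted effect of over 35% in size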
# L3MBTL1 block: qHTS Assay for the Inhibitors of L3MBTL1; Lethal(3)malignant brain tumor-like protein 1 (Homo sapiens), Q9Y468; AlphaScreen L3MBTL1–H3K9me1 peptide binding; Potency, µM (top dose mostly 57.1 µM), without a hit: at the top dose activity, negative = inhibition, most hits filed as inhibitors; actives 0.66% (n = 230,000); AID 485360, 2010; note: nearly all actives have a fitted effect of over 60% in size
#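 L3MBTL1 (50 nM) pre-complexed 30 min with biotinylated H3(1-15)K9me1 peptide (75 nM), then compounds added for 30 min at room temperature; AlphaScreen streptavidin donor/nickel chelate acceptor beads (10 ug/mL final) read after 30 min dark incubation.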
# FEN1 inhibitor: qHTS Assay for the Inhibitors of Human Flap endonuclease 1 (FEN1); P39748; Recombinant FEN1 flap cleavage, fluorescence, 15 min; Potency, µM (titrated, usually from 114 µM), for the others: at the highest dose activity change, negative = inhibition, actives largely listed as inhibitors; actives 0.35% (n = 390,000); AID 588795, 2011; note: nearly all actives have a fitted effect of over 65% in size
#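 FEN1 at 10 nM, compound pretreatment for 15 min (room temperature), 50 nM final substrate to initiate; endpoint reads at 0 and 15 min; DMSO-only plates used as vehicle background.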
# An asterisk follows results filed as active; i = inactive; ? = inconclusive; · = no result given; [ ] = remark or other dose. An excerpt weighted towards active compounds, which were near 0.99% of everything screened. Calls come from the whole dose curve; as a rule, active = well fitted curve in the direction sought with a large enough effect; inconclusive = small, poorly fitted or top-dose-only effect, or another doubt; inactive = no such curve, though single readings can be large; an effect the other way counts as inactive or inconclusive. Unless noted, % is set by controls: 0 for no effect and ±100 for the full control effect; potency is the fitted concentration of half-maximal effect.
SMILES,WRN helicase inh,RECQ1 inh,BLM helicase inh,L3MBTL1 block,FEN1 inhibitor
O=C(c1ccco1)N(Cc1cccnc1)c1nc2ccc(F)cc2s1,·,·,-1%,·,1%
CCCCS(=O)(=O)/C=C\C=C/S(=O)(=O)CCCC,45µM*,-4%,-2%,-26%,-5%
Clc1nssc1=Nc1nncs1,-9%,·,·,-3%,?
Cc1ccc(C(C[N+](=O)[O-])Sc2ccc(N)cc2)cc1 (centres undefined),45µM*,-5%,-4%,-16%,0%
O=C(Nc1cc(Cl)ccc1Cl)c1cc([N+](=O)[O-])cc(Br)c1O,·,·,·,·,50µM*
COc1ccc(N(C(C)C(=O)Nc2ccc(S(=O)(=O)N3CCCCC3)cc2)S(C)(=O)=O)cc1 (centres undefined),-1%[57.1 µM],·,-20%,·,4%
COc1ccccc1Nc1nc(N)nc(CN2CCN(Cc3ccc4c(c3)OCO4)CC2)n1,-2%,-13%,0%,11%,3%
COc1ccc2nc3cc(Cl)ccc3c(NCCCN3CCN(CCCNc4c5ccc(Cl)cc5nc5ccc(OC)cc45)CC3)c2c1,·,2%,73%,·,·
COc1ccc(C(C)(C)C)cc1NC(=O)COC(=O)c1ccc([N+](=O)[O-])o1,-1%,-4%,-4%,-26%,25µM*
CC(=O)N(C)c1ccc(NC(=S)NC(=O)/C=C/c2ccco2)cc1,-10%[57.1 µM],·,-7%,·,-5%
COc1ccc(-c2csc(/C(C#N)=C\c3ccc(O)c([N+](=O)[O-])c3)n2)cc1OC,?,i,-6%,-15%,-32%
CCOc1cccc(CNc2ccc(O)cc2)c1OCc1ccccc1Cl,?,i,?,40µM*,?
FC(F)(F)C1=Nc2cccc3cccc(c23)N1,?,·,·,2.5µM*,50µM*
CN(C)c1ccc(C=c2c3cc([N+](=O)[O-])ccc3n3c2cc(-c2ccccc2)[n+]3C)cc1,35µM*,·,·,·,56µM*
CCn1c(C)nc2cc(C(=O)N/N=C/c3ccc(O)c(O)c3O)ccc21,18µM*,10%,6.3µM*,2.2µM*,?
O=C(N/N=C/c1cc(Cl)cc([N+](=O)[O-])c1O)NC12CC3CC(CC(C3)C1)C2,45µM*,5%,?,-24%,1%
Nc1ncnc2c1ncn2[C@@H]1O[C@H](C(=O)NS(=O)(=O)c2cccc(F)c2)[C@@H](O)[C@H]1O,-4%,·,·,·,·
CCCCCCCCCC[n+]1ccc(/C=C/c2c[nH]c3ccccc23)c2ccccc21,·,·,·,·,45µM*
CCn1ccnc1CN(C)C(=O)CCc1nnc(CCC2CCCCC2)o1,1%,i,-7%,-21%,2%
C=C(CCC12O[C@H](C(=O)O)[C@@](O)(C(=O)O)[C@](C(=O)O)(O1)[C@H](OC(=O)/C=C/[C@@H](C)C[C@@H](C)CC)[C@H]2O)[C@@H](OC(C)=O)[C@H](C)Cc1ccccc1,·,i,22µM*,·,·
O=C(NCc1cc(C(F)(F)F)ccc1F)C1CCC(=O)N(C2CCCCCC2)C1 (centres undefined),-4%,·,-5%,·,23%
CC1=NN(c2ccccc2)C(=O)/C1=C\C=C1/N(C)c2ccccc2C1(C)C,10%,-9%,-6%,?,?
CN1c2ccc([N+](=O)[O-])cc2N(C)C1(C)c1ccccc1 (centres undefined),-7%,·,-12%,14µM*,-28%
C[n+]1ccc(C(c2c[nH]c3ccccc23)c2cc[n+](C)c3ccccc23)c2ccccc21,·,·,·,·,18µM*
CC(=O)Nc1ccc(NC(=S)NC(=O)c2ccc(-c3ccccc3)cc2)cc1,6%,·,·,·,-7%
COc1ccc2c(c1)C(=O)[C@@H](OC(=O)NCCc1ccc(OC)c(OC)c1)[C@H](c1ccc(OC)c(Br)c1)O2,·,-10%,0%,·,·
Cc1cc(C)n2nc(C(=O)N/N=C/c3ccccc3Cl)nc2n1,3%,2%,4%,-8%,-1%
